Reference: paper PMC7862700, “An all-to-all approach to the identification of sequence-specific readers for epigenetic DNA modifications on cytosine”

Experiments:
Test in all cases: DAPPL (digital affinity profiling via proximity ligation, sequencing); 10 mM Tris-HCl pH 7.5, 50 mM NaCl, 1 mM DTT, 4% glycerol, room temperature, 30 min; GST-TFs on glutathione beads, 16-mer random dsDNA library, 0.1% formaldehyde crosslink after washing; high values mean tight binding
FLI1 = biological target: T1, FLI1 (Homo sapiens, UniProt Q01543 1-452); settings: protein: recombinant; tags: N-terminal GST; dsDNA, one strand shown
T1 sequence: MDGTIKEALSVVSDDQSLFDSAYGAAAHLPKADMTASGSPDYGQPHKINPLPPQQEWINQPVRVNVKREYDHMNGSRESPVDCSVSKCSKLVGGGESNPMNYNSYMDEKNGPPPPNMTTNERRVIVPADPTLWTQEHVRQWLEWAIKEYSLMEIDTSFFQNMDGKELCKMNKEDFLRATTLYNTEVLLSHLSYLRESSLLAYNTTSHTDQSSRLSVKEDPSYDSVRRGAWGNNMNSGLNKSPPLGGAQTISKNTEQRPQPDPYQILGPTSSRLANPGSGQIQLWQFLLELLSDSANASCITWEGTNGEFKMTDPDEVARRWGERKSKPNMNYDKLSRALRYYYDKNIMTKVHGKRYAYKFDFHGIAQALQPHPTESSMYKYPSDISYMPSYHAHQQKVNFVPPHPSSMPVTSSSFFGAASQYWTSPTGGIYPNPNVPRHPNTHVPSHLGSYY
Method in brief: (§1)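 Sequencing on an Illumina NextSeq500 followed washing, crosslinking with 0.1% formaldehyde, proximity ligation (BsaI/T4 ligase, 1 h, 37 °C) and PCR amplification of pools that had been incubated for 30 min at room temperature with 200 nmole of a random double-stranded 16-mer DNA library in Tris/NaCl/DTT/glycerol buffer. Each pool held DNA-barcoded human transcription factors, expressed in yeast as GST fusions and captured on glutathione beads, plus a tag-only sample. Binding signal is a hexamer's read frequency for a factor divided by its frequency in the tag-only sample.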

ELK1 = biological target: T2, ELK1 (Homo sapiens, UniProt P19419 1-428); settings: protein: recombinant; tags: N-terminal GST; dsDNA, one strand shown
T2 sequence: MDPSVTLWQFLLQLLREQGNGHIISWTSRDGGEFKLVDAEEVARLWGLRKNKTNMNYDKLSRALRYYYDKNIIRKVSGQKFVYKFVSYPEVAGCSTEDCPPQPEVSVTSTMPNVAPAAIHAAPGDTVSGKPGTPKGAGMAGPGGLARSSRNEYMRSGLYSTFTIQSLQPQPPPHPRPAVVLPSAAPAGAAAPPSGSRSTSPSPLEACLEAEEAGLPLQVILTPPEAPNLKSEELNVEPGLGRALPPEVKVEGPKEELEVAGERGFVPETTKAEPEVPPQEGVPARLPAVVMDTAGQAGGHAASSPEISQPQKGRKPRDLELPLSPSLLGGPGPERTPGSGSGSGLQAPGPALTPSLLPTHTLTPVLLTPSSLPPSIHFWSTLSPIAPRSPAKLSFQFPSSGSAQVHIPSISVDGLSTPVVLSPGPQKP
Method in brief: as §1

GABPA = biological target: T3, GABPA (Homo sapiens, UniProt Q06546 1-454); settings: protein: recombinant; tags: N-terminal GST; dsDNA, one strand shown
T3 sequence: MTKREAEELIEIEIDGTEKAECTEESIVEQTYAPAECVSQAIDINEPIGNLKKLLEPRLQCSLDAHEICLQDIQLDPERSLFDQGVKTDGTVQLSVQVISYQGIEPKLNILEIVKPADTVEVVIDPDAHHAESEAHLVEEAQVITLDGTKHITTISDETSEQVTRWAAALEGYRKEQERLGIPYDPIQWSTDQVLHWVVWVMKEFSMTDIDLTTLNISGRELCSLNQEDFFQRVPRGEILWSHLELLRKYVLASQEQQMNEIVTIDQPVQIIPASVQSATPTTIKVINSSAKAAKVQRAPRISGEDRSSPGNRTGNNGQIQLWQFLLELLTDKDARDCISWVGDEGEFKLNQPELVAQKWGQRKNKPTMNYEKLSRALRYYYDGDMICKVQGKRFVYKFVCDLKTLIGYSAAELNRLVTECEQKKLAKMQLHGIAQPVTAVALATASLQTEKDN
Method in brief: as §1

ERG = biological target: T4, ERG (Homo sapiens, UniProt P11308 1-479); settings: protein: recombinant; tags: N-terminal GST; dsDNA, one strand shown
T4 sequence: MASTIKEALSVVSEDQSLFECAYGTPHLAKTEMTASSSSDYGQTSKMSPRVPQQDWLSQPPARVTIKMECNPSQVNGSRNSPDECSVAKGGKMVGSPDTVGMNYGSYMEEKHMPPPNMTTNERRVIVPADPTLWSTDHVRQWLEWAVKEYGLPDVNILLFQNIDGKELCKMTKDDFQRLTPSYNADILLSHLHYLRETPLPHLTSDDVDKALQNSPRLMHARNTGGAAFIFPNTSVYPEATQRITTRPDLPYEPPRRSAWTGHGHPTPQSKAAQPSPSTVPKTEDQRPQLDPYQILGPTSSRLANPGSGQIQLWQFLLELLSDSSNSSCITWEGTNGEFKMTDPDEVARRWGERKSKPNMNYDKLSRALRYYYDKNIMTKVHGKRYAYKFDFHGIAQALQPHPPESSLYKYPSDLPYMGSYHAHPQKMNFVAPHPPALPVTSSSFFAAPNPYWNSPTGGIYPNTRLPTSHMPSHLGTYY
Method in brief: as §1

ELF1 = ELF1 (Homo sapiens, UniProt P32519 1-619); settings: protein: recombinant; tags: N-terminal GST; dsDNA, one strand shown
Sequence of ELF1 (P32519 whole entry): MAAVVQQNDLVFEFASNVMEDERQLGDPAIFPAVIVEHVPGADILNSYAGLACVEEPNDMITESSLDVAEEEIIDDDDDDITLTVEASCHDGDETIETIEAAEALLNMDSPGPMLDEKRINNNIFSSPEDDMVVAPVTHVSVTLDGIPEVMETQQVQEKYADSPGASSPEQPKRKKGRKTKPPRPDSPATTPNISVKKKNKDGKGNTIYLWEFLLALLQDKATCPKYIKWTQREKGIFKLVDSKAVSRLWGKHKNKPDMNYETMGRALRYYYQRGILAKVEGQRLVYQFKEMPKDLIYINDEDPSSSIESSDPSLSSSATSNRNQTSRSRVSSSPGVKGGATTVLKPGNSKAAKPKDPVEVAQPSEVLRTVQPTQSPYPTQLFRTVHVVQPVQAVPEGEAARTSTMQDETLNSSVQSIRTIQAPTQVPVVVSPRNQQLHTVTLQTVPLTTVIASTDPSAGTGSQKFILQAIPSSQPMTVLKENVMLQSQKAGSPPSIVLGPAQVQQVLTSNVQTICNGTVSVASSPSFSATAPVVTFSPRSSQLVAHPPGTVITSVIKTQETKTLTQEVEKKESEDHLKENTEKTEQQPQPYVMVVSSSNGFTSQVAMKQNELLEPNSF
Method in brief: as §1

EHF = biological target: T5, EHF (Homo sapiens, UniProt Q9NZC4 1-300); settings: protein: recombinant; tags: N-terminal GST; dsDNA, one strand shown
T5 sequence: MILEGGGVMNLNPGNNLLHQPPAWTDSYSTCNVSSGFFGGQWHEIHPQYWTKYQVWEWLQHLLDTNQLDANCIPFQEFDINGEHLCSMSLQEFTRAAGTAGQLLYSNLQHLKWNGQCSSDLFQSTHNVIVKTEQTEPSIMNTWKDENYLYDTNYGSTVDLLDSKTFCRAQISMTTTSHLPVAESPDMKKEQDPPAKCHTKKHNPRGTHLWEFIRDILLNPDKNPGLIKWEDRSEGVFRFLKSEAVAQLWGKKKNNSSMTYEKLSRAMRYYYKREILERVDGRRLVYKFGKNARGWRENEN
Method in brief: as §1

SPI1 = SPI1 (Homo sapiens, UniProt P17947 1-270); settings: protein: recombinant; tags: N-terminal GST; dsDNA, one strand shown
Method in brief: as §1

SPIB = SPIB (Homo sapiens, UniProt Q01892 1-262); settings: protein: recombinant; tags: N-terminal GST; dsDNA, one strand shown
Sequence of SPIB (Q01892 whole entry): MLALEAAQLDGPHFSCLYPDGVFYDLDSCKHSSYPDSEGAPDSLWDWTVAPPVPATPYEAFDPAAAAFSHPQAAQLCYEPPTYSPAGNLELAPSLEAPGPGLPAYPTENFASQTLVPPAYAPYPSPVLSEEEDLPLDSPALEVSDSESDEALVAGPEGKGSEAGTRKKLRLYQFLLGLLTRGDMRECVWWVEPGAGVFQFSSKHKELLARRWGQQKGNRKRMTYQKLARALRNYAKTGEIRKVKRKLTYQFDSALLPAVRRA
Method in brief: as §1

ELK3 = biological target: T6, ELK3 (Homo sapiens, UniProt P41970 1-407); settings: protein: recombinant; tags: N-terminal GST; dsDNA, one strand shown
T6 sequence: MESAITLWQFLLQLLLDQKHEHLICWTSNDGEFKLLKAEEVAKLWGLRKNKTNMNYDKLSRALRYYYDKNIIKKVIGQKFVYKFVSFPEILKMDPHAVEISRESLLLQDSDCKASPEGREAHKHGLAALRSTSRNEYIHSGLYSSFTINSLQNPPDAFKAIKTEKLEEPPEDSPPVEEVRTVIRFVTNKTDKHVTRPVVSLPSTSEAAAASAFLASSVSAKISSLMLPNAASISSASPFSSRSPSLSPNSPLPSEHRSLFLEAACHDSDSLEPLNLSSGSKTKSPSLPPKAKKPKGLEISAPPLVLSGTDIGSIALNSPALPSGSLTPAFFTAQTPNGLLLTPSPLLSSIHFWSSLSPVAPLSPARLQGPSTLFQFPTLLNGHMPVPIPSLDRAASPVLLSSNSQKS
Method in brief: as §1

FEV = biological target: T7, FEV (Homo sapiens, UniProt Q99581 1-238); settings: protein: recombinant; tags: N-terminal GST; dsDNA, one strand shown
T7 sequence: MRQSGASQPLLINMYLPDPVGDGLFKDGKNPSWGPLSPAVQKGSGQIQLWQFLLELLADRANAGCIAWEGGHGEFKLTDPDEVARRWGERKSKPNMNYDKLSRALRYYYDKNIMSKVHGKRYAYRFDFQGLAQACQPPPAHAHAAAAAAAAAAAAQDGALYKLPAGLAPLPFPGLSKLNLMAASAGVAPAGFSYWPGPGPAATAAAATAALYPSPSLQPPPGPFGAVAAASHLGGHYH
Method in brief: as §1

ETV5 = ETV5 (Homo sapiens, UniProt P41161 1-510); settings: protein: recombinant; tags: N-terminal GST; dsDNA, one strand shown
Sequence of ETV5 (P41161 whole entry): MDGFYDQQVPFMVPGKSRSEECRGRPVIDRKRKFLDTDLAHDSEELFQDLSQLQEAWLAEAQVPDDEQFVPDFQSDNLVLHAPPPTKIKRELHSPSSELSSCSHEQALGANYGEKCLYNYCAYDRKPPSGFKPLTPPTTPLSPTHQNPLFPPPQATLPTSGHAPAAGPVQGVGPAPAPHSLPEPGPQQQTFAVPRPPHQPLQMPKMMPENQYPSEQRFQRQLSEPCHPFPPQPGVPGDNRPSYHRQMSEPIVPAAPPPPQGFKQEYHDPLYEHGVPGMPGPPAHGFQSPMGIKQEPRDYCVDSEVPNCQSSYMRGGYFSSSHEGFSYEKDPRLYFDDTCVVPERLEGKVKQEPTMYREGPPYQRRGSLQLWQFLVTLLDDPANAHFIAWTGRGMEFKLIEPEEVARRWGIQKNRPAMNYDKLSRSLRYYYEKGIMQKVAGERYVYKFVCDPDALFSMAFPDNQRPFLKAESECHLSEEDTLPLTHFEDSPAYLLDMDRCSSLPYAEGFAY
Method in brief: as §1

HSF1 = HSF1 (Homo sapiens, UniProt Q00613 1-529); settings: protein: recombinant; tags: N-terminal GST; chain copies: 3; dsDNA, one strand shown
Sequence of HSF1 (Q00613 whole entry): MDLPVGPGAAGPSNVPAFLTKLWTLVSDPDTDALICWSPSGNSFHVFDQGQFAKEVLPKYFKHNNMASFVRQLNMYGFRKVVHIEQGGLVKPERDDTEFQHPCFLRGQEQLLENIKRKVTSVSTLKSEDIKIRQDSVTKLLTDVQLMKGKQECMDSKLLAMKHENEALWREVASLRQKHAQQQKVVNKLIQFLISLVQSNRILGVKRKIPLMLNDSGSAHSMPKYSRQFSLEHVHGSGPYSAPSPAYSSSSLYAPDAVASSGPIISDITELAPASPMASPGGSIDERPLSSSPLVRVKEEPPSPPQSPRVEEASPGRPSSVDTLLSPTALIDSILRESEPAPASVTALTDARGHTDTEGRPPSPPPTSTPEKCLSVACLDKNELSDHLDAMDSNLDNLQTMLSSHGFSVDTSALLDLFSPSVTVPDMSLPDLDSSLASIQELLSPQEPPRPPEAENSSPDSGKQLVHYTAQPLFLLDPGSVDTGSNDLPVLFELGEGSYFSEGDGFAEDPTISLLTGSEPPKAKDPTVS
Method in brief: as §1

SPIC = biological target: T8, SPIC (Homo sapiens, UniProt Q8N5J4 1-248); settings: protein: recombinant; tags: N-terminal GST; dsDNA, one strand shown
T8 sequence: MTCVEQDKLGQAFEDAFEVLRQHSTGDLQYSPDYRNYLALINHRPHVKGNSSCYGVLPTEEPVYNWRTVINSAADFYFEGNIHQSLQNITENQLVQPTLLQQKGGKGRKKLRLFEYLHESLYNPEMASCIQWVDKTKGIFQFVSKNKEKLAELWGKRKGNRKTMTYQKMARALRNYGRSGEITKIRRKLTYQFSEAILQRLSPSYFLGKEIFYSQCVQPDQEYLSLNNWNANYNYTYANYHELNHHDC
Method in brief: as §1

ELF4 = ELF4 (Homo sapiens, UniProt Q99607 1-663); settings: protein: recombinant; tags: N-terminal GST; dsDNA, one strand shown
Sequence of ELF4 (Q99607 whole entry): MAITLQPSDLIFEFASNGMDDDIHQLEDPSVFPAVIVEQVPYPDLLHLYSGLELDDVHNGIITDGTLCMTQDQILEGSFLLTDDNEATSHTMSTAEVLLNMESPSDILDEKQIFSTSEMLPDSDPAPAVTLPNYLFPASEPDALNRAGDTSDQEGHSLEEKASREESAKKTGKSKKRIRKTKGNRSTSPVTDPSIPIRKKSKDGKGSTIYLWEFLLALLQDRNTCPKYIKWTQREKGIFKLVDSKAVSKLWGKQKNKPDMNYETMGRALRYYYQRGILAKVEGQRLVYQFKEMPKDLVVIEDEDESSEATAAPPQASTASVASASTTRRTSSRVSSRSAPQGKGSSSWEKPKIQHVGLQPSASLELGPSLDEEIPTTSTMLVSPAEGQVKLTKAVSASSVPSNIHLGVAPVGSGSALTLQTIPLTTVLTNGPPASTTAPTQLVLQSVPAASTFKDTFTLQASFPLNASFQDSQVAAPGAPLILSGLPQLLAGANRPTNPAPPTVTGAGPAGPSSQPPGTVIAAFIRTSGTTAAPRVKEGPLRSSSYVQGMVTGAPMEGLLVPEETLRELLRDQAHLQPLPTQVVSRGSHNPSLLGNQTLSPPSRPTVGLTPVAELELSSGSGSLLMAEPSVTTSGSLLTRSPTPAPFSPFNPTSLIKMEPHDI
Method in brief: as §1

ELK4 = biological target: T9, ELK4 (Homo sapiens, UniProt P28324-2 1-405); settings: protein: recombinant; tags: N-terminal GST; dsDNA, one strand shown
T9 sequence: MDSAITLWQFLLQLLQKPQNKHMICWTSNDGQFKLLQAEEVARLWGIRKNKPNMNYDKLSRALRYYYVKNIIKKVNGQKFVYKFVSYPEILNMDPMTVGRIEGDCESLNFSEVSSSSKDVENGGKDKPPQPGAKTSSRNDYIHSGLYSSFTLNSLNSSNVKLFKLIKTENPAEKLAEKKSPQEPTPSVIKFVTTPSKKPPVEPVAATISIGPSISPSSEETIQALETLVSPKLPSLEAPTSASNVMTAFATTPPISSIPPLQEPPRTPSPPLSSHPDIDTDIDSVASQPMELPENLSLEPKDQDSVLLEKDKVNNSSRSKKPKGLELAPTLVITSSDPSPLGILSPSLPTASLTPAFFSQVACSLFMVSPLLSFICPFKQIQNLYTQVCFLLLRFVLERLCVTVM
Method in brief: as §1

ETV2 = biological target: T10, ETV2 (Homo sapiens, UniProt O00321 1-342); settings: protein: recombinant; tags: N-terminal GST; dsDNA, one strand shown
T10 sequence: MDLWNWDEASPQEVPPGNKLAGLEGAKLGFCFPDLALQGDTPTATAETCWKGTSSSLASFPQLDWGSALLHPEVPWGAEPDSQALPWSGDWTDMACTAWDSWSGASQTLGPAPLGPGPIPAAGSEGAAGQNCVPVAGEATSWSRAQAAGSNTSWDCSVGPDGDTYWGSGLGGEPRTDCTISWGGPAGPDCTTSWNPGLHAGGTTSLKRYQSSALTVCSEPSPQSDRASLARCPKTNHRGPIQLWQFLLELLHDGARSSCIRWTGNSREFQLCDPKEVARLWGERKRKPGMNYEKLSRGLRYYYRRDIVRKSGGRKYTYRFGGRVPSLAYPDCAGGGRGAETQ
Method in brief: as §1

ELF3 = biological target: T11, ELF3 (Homo sapiens, UniProt P78545 1-371); settings: protein: recombinant; tags: N-terminal GST; dsDNA, one strand shown
T11 sequence: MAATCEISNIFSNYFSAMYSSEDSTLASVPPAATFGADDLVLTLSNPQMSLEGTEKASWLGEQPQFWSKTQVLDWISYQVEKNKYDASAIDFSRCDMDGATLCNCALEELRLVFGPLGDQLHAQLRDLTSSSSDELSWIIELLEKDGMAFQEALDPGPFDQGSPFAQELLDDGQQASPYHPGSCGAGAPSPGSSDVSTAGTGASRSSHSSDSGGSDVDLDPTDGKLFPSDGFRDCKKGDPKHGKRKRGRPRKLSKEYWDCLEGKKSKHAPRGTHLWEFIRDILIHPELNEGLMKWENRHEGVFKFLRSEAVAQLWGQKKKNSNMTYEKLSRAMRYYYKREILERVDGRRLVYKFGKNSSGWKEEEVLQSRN
Method in brief: as §1

CRX = CRX (Homo sapiens, UniProt O43186 1-299); settings: protein: recombinant; tags: N-terminal GST; dsDNA, one strand shown
Sequence of CRX (O43186 whole entry): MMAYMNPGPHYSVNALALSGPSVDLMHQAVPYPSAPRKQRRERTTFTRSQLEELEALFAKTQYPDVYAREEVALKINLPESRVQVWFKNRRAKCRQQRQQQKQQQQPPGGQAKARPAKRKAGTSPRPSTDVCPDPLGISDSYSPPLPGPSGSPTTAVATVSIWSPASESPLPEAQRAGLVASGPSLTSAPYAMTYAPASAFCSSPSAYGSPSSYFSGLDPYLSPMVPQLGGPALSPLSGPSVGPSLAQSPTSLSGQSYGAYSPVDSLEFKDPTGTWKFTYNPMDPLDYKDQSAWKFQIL
Method in brief: as §1

ETV1 = ETV1 (Homo sapiens, UniProt P50549 1-477); settings: protein: recombinant; tags: N-terminal GST; dsDNA, one strand shown
Sequence of ETV1 (P50549 whole entry): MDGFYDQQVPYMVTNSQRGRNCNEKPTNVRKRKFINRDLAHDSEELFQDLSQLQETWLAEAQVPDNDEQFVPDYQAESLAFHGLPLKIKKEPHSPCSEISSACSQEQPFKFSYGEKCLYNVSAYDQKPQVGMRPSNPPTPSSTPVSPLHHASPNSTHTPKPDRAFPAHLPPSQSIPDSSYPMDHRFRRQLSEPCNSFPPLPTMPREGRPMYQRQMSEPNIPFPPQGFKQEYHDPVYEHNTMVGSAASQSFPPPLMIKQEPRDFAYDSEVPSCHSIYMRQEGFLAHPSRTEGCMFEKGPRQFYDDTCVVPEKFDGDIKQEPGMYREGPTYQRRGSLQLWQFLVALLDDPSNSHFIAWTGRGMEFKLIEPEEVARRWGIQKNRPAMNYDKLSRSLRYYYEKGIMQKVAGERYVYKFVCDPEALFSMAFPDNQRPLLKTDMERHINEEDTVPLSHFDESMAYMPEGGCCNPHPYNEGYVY
Method in brief: as §1

## CTCGTC
FLI1
  binding signal: 1.49 fold enrichment (6-mer frequency, TF over GST control)
ELK1
  binding signal: 1.27 fold enrichment (6-mer frequency, TF over GST control)
GABPA
  binding signal: 1.51 fold enrichment (6-mer frequency, TF over GST control)
ERG
  binding signal: 1.37 fold enrichment (6-mer frequency, TF over GST control)
ELF1
  binding signal: 1.36 fold enrichment (6-mer frequency, TF over GST control)
EHF
  binding signal: 1.36 fold enrichment (6-mer frequency, TF over GST control)
SPI1
  binding signal: 1.34 fold enrichment (6-mer frequency, TF over GST control)
SPIB
  binding signal: 1.39 fold enrichment (6-mer frequency, TF over GST control)
ELK3
  binding signal: 1.46 fold enrichment (6-mer frequency, TF over GST control)
FEV
  binding signal: 1.31 fold enrichment (6-mer frequency, TF over GST control)
ETV5
  binding signal: 1.31 fold enrichment (6-mer frequency, TF over GST control)
HSF1
  binding signal: 1.22 fold enrichment (6-mer frequency, TF over GST control)
SPIC
  binding signal: 1.37 fold enrichment (6-mer frequency, TF over GST control)
ELF4
  binding signal: 1.42 fold enrichment (6-mer frequency, TF over GST control)
ELK4
  binding signal: 1.57 fold enrichment (6-mer frequency, TF over GST control)
ETV2
  binding signal: 1.25 fold enrichment (6-mer frequency, TF over GST control)
ELF3
  binding signal: 1.47 fold enrichment (6-mer frequency, TF over GST control)
CRX
  binding signal: 1.02 fold enrichment (6-mer frequency, TF over GST control)
ETV1
  binding signal: 1.45 fold enrichment (6-mer frequency, TF over GST control)
